Rows were chosen to be rich in hits. Some 11% of all compounds tested hit in one or more screens of this group.
HTT ATP protect: cytoprotection in Huntington HTT-Q103 PC12 cell model; PC12 HTT-Q103 induced, cytoprotection, ATP luminescence, 40 h; Potency, µM (series often up to 56.4 µM), for inactives: cytoprotection (ATP increase), usual class: activators; 230,000 tested, 0.14% active; also: potency is read from the fitted curve at half-maximal effect; % of control where 0% means no effect; nearly all actives have a fitted effect of over 45% in size
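Readout: ATPlite luminescence (ATP level). Model: stable PC12, inducible Htt exon1 Q103-GFP. Inducer: tebufenozide, 100 nM final. Compounds: dose series. No G418 in medium.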
RGS12 GoLoco inh: inhibitors of human Gai1-RGS12 GoLoco interaction (red fluorophore) | Gai1:RGS12 GoLoco peptide FP, rhodamine, 10 min | Potency, µM (highest dose often 61.6 µM), inactives show at the highest dose activity, negative = inhibition, hits mostly inhibitors | 230,000 tested, 0.44% active | AID 880; active = well fitted inhibition curve with a large enough effect, not every such curve was filed as active; inactive = no such curve, though single readings can be large or run the other way; also: potency is read from the fitted curve at half-maximal effect; % is scaled to controls: 0 for no effect and ±100 for the full control effect; nearly all actives have a fitted effect of over 30% in size
Target sequence (P63096 whole entry, looked up): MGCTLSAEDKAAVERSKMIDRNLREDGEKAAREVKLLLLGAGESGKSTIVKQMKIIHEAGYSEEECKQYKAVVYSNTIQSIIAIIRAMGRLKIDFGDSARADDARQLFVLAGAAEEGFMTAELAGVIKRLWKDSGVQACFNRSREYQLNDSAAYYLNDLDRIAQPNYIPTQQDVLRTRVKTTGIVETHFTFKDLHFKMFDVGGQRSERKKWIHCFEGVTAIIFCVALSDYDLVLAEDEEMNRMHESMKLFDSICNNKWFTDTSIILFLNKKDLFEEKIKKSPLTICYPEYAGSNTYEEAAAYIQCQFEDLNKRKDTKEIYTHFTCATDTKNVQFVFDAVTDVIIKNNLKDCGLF
HttQ103 aggreg: reduces HttQ103-GFP aggregates in PC12 cells; PC12 HttQ103-GFP aggregates, Acumen cytometry, 40 h; 220,000 tested, 1.1% active; Potency, µM (top dose mostly 46.1 µM), inactives show top-dose activity change, negative = inhibition, most hits filed as inhibitors; also: potency is read from the fitted curve at half-maximal effect; % is scaled to controls: 0 for no effect and ±100 for the full control effect; nearly all actives have a fitted effect of over 60% in size
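Compounds (qHTS titration) were added to PC12 cells expressing an ecdysone-driven HTT exon 1 Q103–GFP fusion after induction with 100 nM tebufenozide. Aggregate formation was measured as GFP objects in cell lysates.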
HPGD inh: blocks human HPGD enzyme activity | P15428 | purified HPGD, NADH fluorescence kinetic, PGE2 substrate | Potency, µM, inactives show top-dose activity change, negative = inhibition, usual class: inhibitors | 150,000 tested, 4.3% active | AID 894; active = well fitted inhibition curve with a large enough effect, not every such curve was filed as active; inconclusive = small, poorly fitted or top-dose-only effect, or another doubt; inactive = no such curve, though single readings can be large or run the other way; also: potency is read from the fitted curve at half-maximal effect; % is scaled to controls: 0 for no effect and ±100 for the full control effect
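NADH formation kinetics: reaction with 30 uM PGE2 and 1 mM NAD+ (final), 20 nM enzyme, Tris-HCl pH 8 with Tween 20, after 15 min compound preincubation at room temperature. Fluorescence change, last versus first of five reads.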
ALDH1A1 inh: ALDH1A1 (human) enzyme inhibition; P00352; Purified ALDH1A1, NADH fluorescence, propionaldehyde substrate; Potency, µM (highest dose often 75.3 µM), inactives show top-dose activity, negative = inhibition, actives largely listed as inhibitors; 220,000 tested, 7.3% active; active = well fitted inhibition curve with a large enough effect, not every such curve was filed as active; inconclusive = small, poorly fitted or top-dose-only effect, or another doubt; inactive = no such curve, though single readings can be large or run the other way;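 also: potency is read from the fitted curve at half-maximal effect; plate controls were no enzyme wells and a reference inhibitor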
PNC inhibitor: blocks assembly of the perinucleolar compartment; activity change (PNC), negative = inhibition, % at 10 µM; 140,000 tested, 3.1% active; PC3M PTB-GFP, PNC prevalence imaging, 16 h; stronger effect = lower value;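 active = readout at or below -70, meaning at least 70% loss of cells showing the perinucleolar compartment, a nuclear body marking cancer cells; inconclusive = readout between -30 and a set limit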;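 also: plate controls were DMSO wells for no effect and camptothecin positive control wells for full effect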
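Compounds are pinned in duplicate onto adhered PC3M cells stably expressing GFP-tagged PTB and incubated 16 h at 37 C. Cells are then fixed, nuclei stained with Hoechst, and PNC-positive cells counted.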
Active calls of the source: *; i = inactive; ? = inconclusive; . = not tested or not shown; [ ] = remark or other dose. Unless noted, calls follow the shape of the dose curve; as a rule, active = well fitted curve in the direction sought with a large enough effect; inconclusive = small, poorly fitted or top-dose-only effect, or another doubt; inactive = no such curve, though single readings can be large; an effect the other way counts as inactive or inconclusive.

SMILES	HTT ATP protect	RGS12 GoLoco inh	HttQ103 aggreg	HPGD inh	ALDH1A1 inh	PNC inhibitor
NNC(=O)CC12CC3CC(C1)CC(n1ncnn1)(C3)C2	15.9%[10 µM]	9.3%	2.8%	1.7%	2.82µM*	5.8
Cc1ccc(S(=O)(=O)Oc2ccc(/C=N/N=C3/NC(=O)C(CC(=O)O)S3)cc2)cc1 (centres undefined)	-10.5%	11.5%	-15.2%[9.22 µM]	.	-13.3%	.
CCOC(=O)CSCC(=O)Nc1c(C(=O)C2CC2)oc2ccccc12	-2.4%[10 µM]	1.0%	0.8%	-14.8%	-3.1%	?
CC(C)/C=C1\CC/C(=C\c2ccc(N(C)C)cc2)C1=O	-7.8%[10 µM]	268.6%	21.0%	-2.0%	-10.4%	-24.2
O=C(Nc1ccc(Cl)cc1)Nc1nnc(SCc2ccc(Cl)cc2)s1	1.2%[10 µM]	1.2%	18.8%	-3.1%	7.2%	-110.8*
COc1ccc(Cn2nnnc2C(c2ccncc2)N2CCOCC2)cc1 (centres undefined)	-13.6%[10 µM]	-23.7%	-10.5%	-1.1%	28.2µM*	-99.5*
Clc1cc(Sc2ccc(Br)cc2)nnc1-c1ccccc1	-43.6%	20.0%	-26.5%	-21.5%	1µM*	-13.5
COCCN1C(=O)N[C@@H](c2cccc(C(F)(F)F)c2)C(C(C)=O)=C1C	-19.0%	-5.1%	.	-13.8%	-7.3%	.
CCc1ccc(OCC(=O)NC(NC(=S)Nc2ccc(Cl)cc2)C(Cl)(Cl)Cl)cc1 (centres undefined)	-16.0%[10 µM]	11.5%	-31.5%	-6.5%	8.9%	?
CC(C)CNS(=O)(=O)c1ccc(CCC(=O)N2CCN(Cc3ccc4c(c3)OCO4)CC2)cc1	-18.2%[0.074 µM]	20.0%	11.2µM*	-12.3%	-5.3%	154.4
O=S(=O)(c1ccccc1)N1CCC2(CCN(c3ncccn3)CC2)CC1	9.1%	-4.2%	.	-12.7%	-0.1%	.
CCCC(=O)Nc1cc(C(=O)O)ccc1S(=O)(=O)c1ccc(C)cc1	.	-1.1%	8.8%	-17.5%	?	-113.4*
COc1ccc(C(=O)NCc2nnc(SCC(=O)Nc3ccc4c(c3)OCO4)o2)cc1	9.6%[10 µM]	-6.5%	4.5%	.	-70.2%	.
COC(=O)c1c(NC(=O)CC2SC(N)=NC2=O)sc2c1CCC(C)C2 (centres undefined)	15.6%[10 µM]	1.3%	12.1%	-2.0%	12.6µM*	-28.2
Cc1cccn2c(/C=N/OCc3cccc(F)c3)c(-c3ccc(Cl)cc3)nc12	-11.3%	3.9%	-5.4%	?	?	36.3
COC(=O)/C(=C/c1ccco1)NC(=O)c1ccco1	-12.9%[10 µM]	-18.0%	12.2%	-16.6%	10µM*	-3.6
CC(C)(C)[C@@H]1C=C(C(=O)N2CCN(Cc3ccc4c(c3)OCO4)CC2)O[C@H](OCc2ccc(CO)cc2)C1	5.9%[10 µM]	3.0%	17.2%[9.22 µM]	.	-8.3%	.
CC1=NN(c2ccc(C(F)(F)F)cn2)C(=O)C1	.	5.4%	-25.5%	-9.1%	22.4µM*	12.6
Cc1ccc(/C([O-])=C(/C(=S)NCc2ccccc2)[n+]2ccccc2)cc1[N+](=O)[O-]	-9.2%	12.4%	10.2%	.	?	.
CCc1ccc2nc(N3C(=O)C(O)=C(C(=O)c4ccco4)C3c3cccs3)sc2c1 (centres undefined)	-5.5%[10 µM]	32.4%	-3.5%	20µM*	-2.8%	-100.0*
O=CN[C@@H](Cc1cnc[nH]1)C(=O)O	-5.9%[10 µM]	-1.8%[14.2 µM]	.	-6.5%	0.4%[13.5 µM]	.
Cc1ccc(OCCn2cnc(Cl)c2Cl)cc1	.	4.3%	.	.	5.1%	.
O=C(NCC1(N2CCOCC2)CCCCC1)c1cccc(S(=O)(=O)N2CCc3ccccc3C2)c1	-36.9%	6.8%	-28.6%	.	3.3%	.
CCO/C=C/C(O)(CNC(=O)c1ccc(C(C)(C)C)cc1)C(F)(F)F (centres undefined)	-51.7%[10 µM]	6.9%	9.3%	25.1µM*	-7.0%	-10.9
CNC(=O)c1ccc(OCc2ccccc2)c(OC)c1	-1.4%	-1.0%	3.6%	-5.4%	6.6%	-106.5*
COc1ccccc1C(=O)N/C(=C\c1ccccc1)C(=O)NC(C)C(=O)O (centres undefined)	-60.2%[10 µM]	12.7%	-15.3%[9.22 µM]	.	7.8%	.
COc1ccccc1-c1coc2cc(O)ccc2c1=O	.	7.3%	.	?	?	.
Cc1ccc(/C=C/C(=O)O)cc1S(=O)(=O)N(CCO)CCO	.	-10.4%	17.3%	-2.0%	7.9%	-103.1*
